Source: PubChem BioAssay (National Center for Advancing Translational Sciences (NCATS))
Shown are actives, neighbours in structure and some others; about 4.8% of the full set was active somewhere.
USP1 inh: Inhibitors of USP1/UAF1: Primary Screen. Ubiquitin carboxyl-terminal hydrolase 1 (Homo sapiens), O94782. recombinant USP1/UAF1, Ub-Rhodamine cleavage fluorescence. Potency, µM (top dose mostly 57.1 µM), inactives show at the top dose activity change, negative = inhibition, actives largely listed as inhibitors. hit rate 0.23% among 390,000. AID 743255, 2014; note: potency is the fitted concentration of half-maximal effect; % is set by controls: 0 for no effect and ±100 for the full control effect; nearly all actives have a fitted effect of over 60% in size
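In this screen, compounds sit with the deubiquitinase complex (1nM) for 15 min at room temperature before Ub-Rho is added at 150nM final. Fluorescence rise is then followed for 6 reads every 60 seconds.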
ATXN2 expr inh: Primary qHTS for Inhibitors of ATXN expression. HEK-293 ATXN2-luciferase reporter, luminescence, 24 h. Potency, µM (titrated, usually from 57 µM), for the others: at the highest dose activity change, negative = inhibition, hits mostly inhibitors. hit rate 0.72% among 360,000. AID 1745845, 2022; note: potency is the fitted concentration of half-maximal effect; % is set by controls: 0 for no effect and ±100 for the full control effect; nearly all actives have a fitted effect of over 55% in size
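qHTS (up to 57 uM final) was run with 24 h compound exposure of reporter cells at 37 °C. Each well was multiplexed: SteadyGlo luminescence measured ATXN2-luciferase expression after a fluorogenic Gly-Phe-AFC viability readout (25 uM final).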
ATXN viability: Viability Counterscreen for Primary qHTS for Inhibitors of ATXN expression. S2 cells (HEK-293 line with an ATXN2-luciferase reporter) viability, CellTiter-Fluor protease fluorescence, 24 h. AID 651635, 2014. hit rate 0.49% among 400,000. Potency, µM (doses to about 56.7 µM), actives largely listed as cytotoxic; note: potency is the fitted concentration of half-maximal effect; nearly all actives have a fitted effect of over 40% in size
IL-1B inflam inh: qHTS for Inhibitors of Inflammasome Signaling: IL-1-beta AlphaLISA Primary Screen | activity change, % at 57.5 µM | THP-1 LPS/ATP IL-1B secretion, AlphaLISA, 16 h; active compounds read low | hit rate 4.7% among 360,000 | AID 743279, 2014; in the data active = activity change below about -50%; inconclusive = mostly about -30% to -49%; note: % is set by controls: 0 for no effect and ±100 for the full control effect
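THP-1 cells pretreated 1 hr with compounds (up to 57.5 uM final), then stimulated with LPS (250 ng/mL final) plus ATP (1.25 mM final); secreted IL-1B measured by AlphaLISA after 16 hr, decreased signal indicating inhibition.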
USP2a block: qHTS Assay for Inhibitors of Ubiquitin-specific Protease USP2a Using CHOP2 as the Reporter | Ubiquitin carboxyl-terminal hydrolase 2 (Homo sapiens), O75604 | USP2 core, Ub-CHOP2 coupled fluorogenic reporter, 485/531 | Potency, µM (doses to about 38.3 µM), inactives show top-dose activity change, negative = inhibition, hits mostly inhibitors | hit rate 0.01% among 330,000;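 note: potency is the fitted concentration of half-maximal effect; plate controls were DMSO wells for no effect and full inhibition by NEM control for full effect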
Target sequence (O75604 whole entry, looked up): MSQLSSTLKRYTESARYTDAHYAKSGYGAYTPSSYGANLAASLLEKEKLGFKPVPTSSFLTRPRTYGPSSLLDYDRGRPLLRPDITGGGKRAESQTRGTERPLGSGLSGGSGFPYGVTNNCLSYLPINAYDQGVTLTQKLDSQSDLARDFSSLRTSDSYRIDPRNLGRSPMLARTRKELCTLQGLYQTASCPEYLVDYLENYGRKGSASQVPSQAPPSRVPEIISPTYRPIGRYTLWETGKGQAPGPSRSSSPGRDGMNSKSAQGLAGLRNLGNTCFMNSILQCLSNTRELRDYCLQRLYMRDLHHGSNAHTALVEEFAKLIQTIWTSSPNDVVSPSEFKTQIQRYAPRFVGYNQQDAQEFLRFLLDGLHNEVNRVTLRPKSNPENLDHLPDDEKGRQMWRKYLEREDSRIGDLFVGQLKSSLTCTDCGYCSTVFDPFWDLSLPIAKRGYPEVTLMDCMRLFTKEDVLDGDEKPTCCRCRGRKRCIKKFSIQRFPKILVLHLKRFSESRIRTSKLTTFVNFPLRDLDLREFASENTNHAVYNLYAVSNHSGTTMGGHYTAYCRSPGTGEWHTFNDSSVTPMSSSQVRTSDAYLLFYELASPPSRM
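USP2 core (10nM final) preincubated 30min RT with compound in 20mM Tris-HCl pH 8.0, 2mM CaCl2, 2mM beta-mercaptoethanol, 0.05% CHAPS; 25nM Ub-CHOP2 plus 25nM reporter substrate added, fluorescence (Ex485/Em531) read after 60min.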
Numbers without * were called inactive; i = inactive; ? = inconclusive; / = no result given; ! = not active in a repeat; [ ] = another dose, or the depositor's remark. Unless noted, calls come from the whole dose curve; as a rule, active = well fitted curve in the direction sought with a large enough effect; inconclusive = small, poorly fitted or top-dose-only effect, or another doubt; inactive = no such curve, though single readings can be large; an effect the other way counts as inactive or inconclusive.

SMILES	USP1 inh	ATXN2 expr inh	ATXN viability	IL-1B inflam inh	USP2a block
CC(C)(C)C(=O)Cn1ncc(Br)c(Br)c1=O	-16.6%	?	/	-99.7*	-0.1%
Cc1ccc(-c2nnc(SCC(=O)N/N=C/c3ccccc3C(=O)O)n2-c2ccccc2)cc1	/	/	/	/	0.0%
CCC(=O)Nc1ccc2c(c1)OC[C@@H](C)N(Cc1ccccc1F)C[C@@H](C)[C@@H](OC)CN(C)C2=O	/	/	/	1.4	/
CN(C)NC(=S)Nc1cccc(C(F)(F)F)c1	?	4.4%	i	/	2.5%
Cc1ccc2nc(-c3ccc(NS(=O)(=O)c4ccc(F)c(F)c4)cc3)sc2c1	-12.3%	92.6%	i	-51.4*	-24.1%
Cc1oc2c(c1C(=O)c1ccc(Cl)cc1)C(=O)C(=O)c1ccccc1-2	?	5.62µM*	7.08µM*	4.2	2.4%
O=C(CNC(=S)N(Cc1ccccc1F)C1CCCCC1)NCC1CCCO1 (stereo not given)	-6.6%	-29.6%	i	-68.2*	0.4%
CCOc1ccc(CC(=O)NCCS(=O)(=O)N2CCN(c3ccccc3OC)CC2)cc1	-19.0%	/	/	/	/
CCOC(=O)c1c(NC(C)=O)sc2c(OCC(O)CNC(C)(C)C)c(Br)ccc12 (stereo not given)	-21.7%	/	/	-71.9*	2.2%
CCC(=O)Nc1cccc(C(=O)/C=C/c2ccccc2)c1	-11.3%	?	?	-117.4*	2.3%
C/C(=N\O)c1cc(Cl)cc(Cl)c1O	-3.9%	20.2%	i	-82.6*	3.1%
Cc1ccc(C)n1-c1ccc(-c2ccnc(N)n2)cc1	-20.1%	1.8%	i	-83.2*	-12.4%
CCCCNC(=O)c1ccc2nc(CC)c(N(CC)CCOC)n2c1	/	-6.9%	i	-4.5	/
O=C(NCCc1csc(-c2ccc(Cl)cc2)n1)c1ccco1	-2.1%	14.1µM*!	i	-23.1	-0.6%
O=C(O)c1ccc(Nc2cc(Cl)c3nonc3c2[N+](=O)[O-])cc1	-17.1%	-22.5%	?	5.2	-0.4%
Cc1csc(NC(=O)CSc2nc3[nH]c(=O)cc(O)c3s2)n1	-10.9%	-30.3%	?	-105.0*	/
Cc1cccc(N2CCN(S(=O)(=O)c3csc(C(N)=O)c3)CC2)c1C	-11.6%	/	/	/	/
CCCCNc1c(-c2cccc(SC3CCCCC3)c2)nc2ccc(Cl)cn12	-9.9%	-5.2%	i	-8.5	-0.3%
CC1CCCN(C(=O)c2cc3c(=O)n(C)c4ccccc4c3s2)C1 (stereo not given)	-4.8%	8.0%	i	/	/
CN[C@H]1C[C@H]2c3[nH]c4ccc(-c5ccc(OC)cc5)cc4c3CCN2C(=O)[C@H]1[C@H](C)O	-23.7%	17.8µM*	?	?	/
Cc1ccc(-n2nnnc2CNC(=O)c2ccc([N+](=O)[O-])o2)cc1C	-7.4%	-27.0%	?	-101.7*	-1.2%
CC(NC(=O)/C(C#N)=C/c1ccc(Cl)c([N+](=O)[O-])c1)c1ccccc1 (stereo not given)	-25.3%	/	22.4µM*	-97.9*	-1.6%
CSc1ccc(C(=O)C2CCCN(S(=O)(=O)c3c(C)noc3C)C2)cc1 (stereo not given)	-19.8%	-24.6%	i	-51.9*	0.2%
Oc1ccc(N=Cc2ccc(-c3cccs3)s2)cc1	12.6µM*	?	i	14.1	0.4%
CN(Cc1ccccc1)CC(O)COc1ccc(CNCCc2ccncc2)cc1 (stereo not given)	-11.1%	0.0%	?	-58.5*	3.4%
O=C[C@H](O)[C@@H](O)[C@H](O[C@H]1O[C@H](CO)[C@@H](O[C@H]2O[C@H](CO)[C@@H](O)[C@H](O)[C@H]2O)[C@H](O)[C@H]1O)[C@H](O)CO	/	/	i	/	/
Cc1ccc(COC[C@H](CC(C)C)N2CCN(C(=O)c3cccc(C(F)(F)F)c3)CCC2=O)cc1	/	?	?	-5.0	/
Nc1c(-c2ccc(F)c(F)c2)nc2ncccn12	/	/	/	-5.8	/
CCN(C(=O)CSc1cc(-c2ccccc2)c2ccc(OC)cc2n1)C1CCS(=O)(=O)C1 (stereo not given)	-8.3%	-13.6%	i	-61.5*	-0.7%
CCn1c(N2CCN(S(=O)(=O)c3ccccc3)CC2)nc2ccccc21	-11.9%	/	?	-9.1	0.8%
